How the values were obtained:
Test in all cases: PBM binding z-score (relative to random genomic background probes); higher = stronger binding; sequences stand for … in GC…GCGATTGACAGCGTAGAATGAAGG
[1] = system: RARb homodimer (NR concentration 270 nM)
Summary of the method: (§1)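 On custom Agilent 4×180K arrays, double-stranded probes with 34-nt variable regions carried direct-repeat seeds, single-nucleotide variants, half-site ablations or random human genomic background. Ligand-free nuclear receptor dimers were applied for 1 h, and binding was read with antibodies against each partner (one per run). Binding z-scores come from regression-normalized fluorescence, with the random background probes as reference.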

[2] = system: RARg:RXRa (NR concentration 270 nM, RXRa partner concentration 90 nM)
Summary of the method: as §1

[3] = system: RARg homodimer (NR concentration 270 nM)
Summary of the method: as §1

[4] = system: RXRa DBDmut IVT, anti-RXR (DBD mutation: RXRa K156A/R161A, NR concentration 90 nM)
Summary of the method: as §1

[5] = system: RXRa homodimer (NR concentration 180 nM)
Summary of the method: as §1

[6] = system: THRa:RXRa (NR concentration 90 nM, RXRa partner concentration 90 nM)
Summary of the method: as §1

[7] = system: THRa homodimer (NR concentration 90 nM)
Summary of the method: as §1

[8] = system: VDR:RXRa (NR concentration 270 nM, RXRa partner concentration 90 nM)
Summary of the method: as §1

[9] = system: VDR homodimer (NR concentration 270 nM)
Summary of the method: as §1

Sequence	PBM binding z-score [1]	PBM binding z-score [2]	PBM binding z-score [3]	PBM binding z-score [4]	PBM binding z-score [5]	PBM binding z-score [6]	PBM binding z-score [7]	PBM binding z-score [8]	PBM binding z-score [9]
CCGAGTAGGTTCTGGGGCATTCAGGCAACGGTGA	0.469	-0.508	-0.495	-0.0942	-0.58	0.118	0.0185	-0.552	0.0206
CGTCCAAGGTCAAGTTCAGTGAAAGAGACTCGAA	4.68	6.6	7.17	4.31	6.26	3.99	2.87	4.91	4.75
GATACAGGGTCAAGGACAGAGTACGCGTATTGAT	3.58	5.67	5.78	2.36	6.51	3.85	2.14	4.78	2.72
TCTCTGAGGACACGAAGGTCAGAGCTTTCCAGAG	3.87	3.32	3.9	1.21	1.92	4.11	4.02	2.6	1.71
TGACAAAGTTCAAAGGTAACGTAAGTATCCACAC	3.83	6.01	5.91	4.38	6.68	3.36	-0.0359	5.25	4.23
GCTCGGAGGACAAGCTCAGAGCTTTGTCCGTAGA	-0.256	-0.416	0.0982	-0.613	-1.03	0.34	-0.504	-0.646	-0.467
GGAACGAGGGCAAGTTGACAGCAGAGTTTGATGG	1.76	1.71	2.41	2.46	1.16	1.17	-0.0541	0.799	1.42
GATGCAGGGTCAAGGCCAGAGTACGCGTATTGAT	3.44	5.2	4.79	1.98	5.72	3.46	0.878	4.21	1.78
CCTAGCCGGCCAGGGTCACTCAAGCATTTCGCTT	2.68	3.09	2.37	0.0811	3.47	2.91	1.08	2.37	1.38
CCGACTGGGGCACAGGTTACCATACTCAGTACGA	1.07	1.02	0.906	-0.122	0.761	0.272	-0.26	-0.165	-0.0992
GCTATTAATTGAAAGGGCAACCGAATGATTCTCG	1.96	0.91	1.26	0.65	0.421	0.301	-0.3	0.257	0.758
CCTACTGGGCCATCAGGTCATTGTTATCAACGTT	2.4	1.8	1.75	0.592	0.877	3.26	3.28	1.52	1.99
TCATATAGGTAATACAGGTGAGAGTCGGCATCTA	0.373	0.339	0.708	1.4	0.681	0.631	0.164	0.85	0.172
ATCTCTAGGTAAAGATGGTTCAGTGAATGCAAAT	-0.0603	0.324	0.292	-0.0269	0.0778	0.592	0.0966	0.607	0.095
ACAGACAGGTGATGAAGGTGACTCAGGCTATCAT	1.34	0.646	0.55	-0.283	0.581	1.01	-0.00476	0.516	-0.102
GCAGACAGGTGAAACGCAGGTAACTCACGGTGGC	-0.171	0.892	0.295	-0.351	0.662	0.832	-0.7	-0.56	-0.778
TATACAGGGTCAAAAGCCAGAGTACGAATGTCGA	2.74	4.82	4.2	2.54	5.88	3.04	0.446	4.1	2.71
CAAACTAGGTCTAGAGGTCAAAGTCCGCTTCCCG	4.55	5.26	4.46	1.89	5.98	3.8	1.56	4.93	4.46
ATCTCTAGGTAACAATTTCAGTGAAAGAGAGGAC	0.316	0.547	0.814	0.235	0.51	1.06	0.784	0.483	0.542
TGAATGAGGTTATAAAATCAGGGAACGTTGCAAA	0.0245	1.01	0.843	0.43	1.44	1.56	-0.0954	0.918	0.227
ATCCCTAGGTAACAAGTTCAGTGAAAGAGAGGAC	1.94	1.09	1.15	0.955	0.712	1.65	1.17	1.91	2.48
GCACGGAGGACAAGGTCAGAGCTTTGTCCGTAGA	3.22	3.17	3.57	1.01	2.56	2.89	1.58	1.34	0.622
ATCTCTAGGTAAAGATAGTTCAGTGATTGCAAAT	1.2	0.619	0.722	0.503	0.395	0.879	0.445	1.07	0.789
CGTCCAAGGTCAGAGGTCAGTGAAGAGATGACGG	5.38	7.02	7.05	2.66	7.78	4.58	2.42	5.16	2.61
CGAACTAGGTCAAGGACCGTGAATCTCCGCACGC	2.79	3.42	4.01	1.15	2.32	2.46	0.938	0.799	-0.163
AGTTAAAGTTCACTAGGTAACGTAAGATTCAGCT	3.53	4.38	4.95	3.86	3.07	1.92	0.252	3.64	3.22

Sequence	PBM binding z-score [1]	PBM binding z-score [2]	PBM binding z-score [3]	PBM binding z-score [4]	PBM binding z-score [5]	PBM binding z-score [6]	PBM binding z-score [7]	PBM binding z-score [8]	PBM binding z-score [9]
TCTATTAGTTGAAGAGCAACCGACGAGTCCGTTT	-0.385	-0.11	-0.0161	1.36	0.301	-0.14	-0.463	0.538	1.23
ATCGAAAGGTAGAAGGTGAGTATACCCACCCGAA	0.237	0.633	0.664	-0.929	0.752	0.231	-0.265	-0.0163	-0.279
ACCTCTAGGTAAAGATAGTTCAGTGAATGCAAAT	0.723	0.4	0.505	0.0276	0.0359	0.533	-0.346	0.302	0.268
CCGAGTAGGGTATGGGGCATTCAGGCAACGGTGA	0.595	-0.153	-0.189	-0.938	0.102	0.159	0.0739	-0.217	0.36
TATGCTAGGTCAACGATGGTCAGCTAATCTGCTA	3.36	4.02	4.8	0.79	2.62	3.24	0.639	1.79	-0.267
TCTAGTTGGTCACGGATGTCACACACGACGGGTA	1.57	1.43	1.91	0.683	1.15	0.409	0.417	1.18	0.656
TCATATAGGTAAACAGGTGAAAGTCCGTAAGTTA	0.747	0.484	0.254	1.68	1.04	0.795	0.578	1.27	0.358
TCATATAGGTAAAAGGTGAACGTCGGTGTGGTAA	2.19	2.22	1.26	1.84	2.94	1.84	0.67	1.79	0.547
TCTAGTTGGCCAAAGGTCACACACTCGAAATGCG	5.04	6.5	6.31	1.5	7.78	3.78	1.77	4.93	2.27
TCTTGTAGATCAATAGAGGTTCAGAAAGTGCGCT	0.168	0.234	0.116	0.728	0.478	0.501	-0.823	1.65	1.37
AGTCAAAGTTCAGGACGAGGTAACGTGAAGCACG	1.95	4.86	4.39	2.8	3.03	3.97	1.65	3.16	1.62
CAAACTAGGTCAATAGGTCAAAGTCCGCTTCCCG	5.26	7.95	6.55	2.03	6.54	3.62	1.05	4.64	2.03
GGAGCGAGGGCATTCGAGTTGATAGCATGGCGAT	0.497	0.849	1.26	2.53	0.554	3.15	-0.906	3.31	3.06
CCTACTGGGCCAAGGTCATTGGTCAGTCAAAGCA	3.51	3.85	3.86	0.988	3.73	3.48	2.62	3.39	3.41
CCTTACGGGTCAATGTTATAGCACGGGTGGTACG	2.54	4.03	3.85	0.842	4.04	1.85	-0.227	–	0.834
CCTCGGAGGACAGAAGGTCACAGCTGTCCGCTTT	4.26	4.72	4.05	0.581	3.83	3.36	0.632	2.64	0.765
AATACAGGGTCATCGTAGCCCAGAGTACGCACAG	3.25	5.57	4.42	3.46	6.57	3.69	1.34	4.83	3.87
ACTATTAGTTGAGACGACGGCAACCGATAGGTTG	-0.491	0.00753	0.223	-0.0527	0.0138	-0.529	-0.596	-0.484	-0.117
CCGACTGGGGCAGAAGGGTTACCATACCATCCGG	1.08	0.666	0.787	-1.36	0.641	0.0428	-0.605	0.121	-0.332
CCTCGGAGGACAGAAGGTGAGAGCTGTCCGCTTT	1.05	0.543	0.503	-0.26	-0.253	0.747	-0.514	-0.483	-0.603
CCTTACGGGTCACTAGGTTATAGCACGACGAGCG	3	4.53	4.46	1.22	4.2	2.29	0.139	3.38	1.24
CCGACTGGGGAAGAAAGGTTACCATACCATCCGG	1.97	0.982	0.848	-0.897	1.49	1.09	-0.21	0.522	-0.0513
TCTAGTTGGTCAAAGGTCACATACTCGAAATGCG	5.18	6.93	6.01	1.65	7.86	3.89	1.76	5.02	2.75
CCGAGTCGGTTATGGGGCATTCAGGCAACGGTGA	0.462	-0.0743	-0.117	-0.648	-0.27	0.224	-0.00692	-0.358	0.0226
TCTTGTAGATCAGCAGGTTAAGTAAGCTGGCCAA	0.124	-0.106	-0.396	0.597	0.384	0.37	-0.0624	0.413	-0.499
TGTCAAAGTTCAAAGGGAACGTAAGTATCCACAC	3.12	5.56	5.38	4.04	4.94	2.06	-0.715	4.92	4.05
